In article PMC7862700, “An all-to-all approach to the identification of sequence-specific readers for epigenetic DNA modifications on cytosine”:

What was measured:
Experiment in all cases: DAPPL (digital affinity profiling via proximity ligation, sequencing); 10 mM Tris-HCl pH 7.5, 50 mM NaCl, 1 mM DTT, 4% glycerol, room temperature, 30 min; GST-TFs on glutathione beads, 16-mer random dsDNA library, 0.1% formaldehyde crosslink after washing; high values mean tight binding
Conditions in all cases: protein: recombinant; tags: N-terminal GST; dsDNA, one strand shown
[1] = target: T1, FLI1 (Homo sapiens, UniProt Q01543 1-452)
T1 sequence: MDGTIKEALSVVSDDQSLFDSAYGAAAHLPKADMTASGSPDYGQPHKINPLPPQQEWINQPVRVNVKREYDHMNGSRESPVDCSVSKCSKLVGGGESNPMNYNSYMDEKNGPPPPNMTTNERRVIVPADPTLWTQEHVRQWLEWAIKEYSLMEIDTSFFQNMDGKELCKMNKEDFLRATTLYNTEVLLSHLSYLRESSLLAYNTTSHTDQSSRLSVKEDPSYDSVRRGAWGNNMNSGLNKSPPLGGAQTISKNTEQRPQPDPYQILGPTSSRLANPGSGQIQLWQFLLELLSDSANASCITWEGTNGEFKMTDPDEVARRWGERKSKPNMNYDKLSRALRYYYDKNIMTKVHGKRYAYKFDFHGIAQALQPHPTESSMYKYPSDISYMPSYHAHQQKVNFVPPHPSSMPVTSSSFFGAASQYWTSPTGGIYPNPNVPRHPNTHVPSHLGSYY
In short: (§1)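 Human transcription factors fused to GST were expressed in yeast, captured on glutathione beads, given DNA barcodes and pooled with a GST-only negative control. Pools were incubated with 200 nmole of a 16-mer random double-stranded DNA library in Tris/NaCl/DTT/glycerol buffer at room temperature for 30 min. They were then washed, crosslinked with 0.1% formaldehyde, proximity-ligated (BsaI/T4 ligase, 1 h, 37 °C), PCR-amplified and sequenced on an Illumina NextSeq500. Binding signal is each 6-mer's read frequency for a factor divided by its frequency for the GST control.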

[2] = target: T2, ELK1 (Homo sapiens, UniProt P19419 1-428)
T2 sequence: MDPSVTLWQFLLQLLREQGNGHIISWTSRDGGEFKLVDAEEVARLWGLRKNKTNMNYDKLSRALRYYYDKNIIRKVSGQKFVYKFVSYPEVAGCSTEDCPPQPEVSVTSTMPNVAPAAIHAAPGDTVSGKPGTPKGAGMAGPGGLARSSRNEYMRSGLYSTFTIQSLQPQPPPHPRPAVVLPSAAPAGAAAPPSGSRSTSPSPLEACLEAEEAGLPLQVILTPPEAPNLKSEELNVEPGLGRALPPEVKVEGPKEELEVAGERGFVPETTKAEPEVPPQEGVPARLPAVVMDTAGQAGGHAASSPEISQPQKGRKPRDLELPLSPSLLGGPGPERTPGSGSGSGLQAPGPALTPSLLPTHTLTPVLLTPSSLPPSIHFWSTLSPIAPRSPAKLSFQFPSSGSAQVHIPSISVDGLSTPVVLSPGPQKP
In short: as §1

[3] = target: T3, GABPA (Homo sapiens, UniProt Q06546 1-454)
T3 sequence: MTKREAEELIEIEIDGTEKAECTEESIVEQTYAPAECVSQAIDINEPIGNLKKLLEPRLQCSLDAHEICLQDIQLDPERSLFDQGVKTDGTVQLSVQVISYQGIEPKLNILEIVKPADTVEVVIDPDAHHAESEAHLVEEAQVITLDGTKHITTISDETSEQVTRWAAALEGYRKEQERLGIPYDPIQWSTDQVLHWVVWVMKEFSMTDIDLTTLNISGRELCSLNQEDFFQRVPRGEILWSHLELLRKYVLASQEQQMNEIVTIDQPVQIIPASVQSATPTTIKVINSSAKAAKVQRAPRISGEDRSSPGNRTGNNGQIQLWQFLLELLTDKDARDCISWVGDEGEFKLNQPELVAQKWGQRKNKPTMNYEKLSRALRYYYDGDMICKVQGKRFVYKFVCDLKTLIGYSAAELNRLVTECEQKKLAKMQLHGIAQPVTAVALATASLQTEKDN
In short: as §1

[4] = target: T4, ERG (Homo sapiens, UniProt P11308 1-479)
T4 sequence: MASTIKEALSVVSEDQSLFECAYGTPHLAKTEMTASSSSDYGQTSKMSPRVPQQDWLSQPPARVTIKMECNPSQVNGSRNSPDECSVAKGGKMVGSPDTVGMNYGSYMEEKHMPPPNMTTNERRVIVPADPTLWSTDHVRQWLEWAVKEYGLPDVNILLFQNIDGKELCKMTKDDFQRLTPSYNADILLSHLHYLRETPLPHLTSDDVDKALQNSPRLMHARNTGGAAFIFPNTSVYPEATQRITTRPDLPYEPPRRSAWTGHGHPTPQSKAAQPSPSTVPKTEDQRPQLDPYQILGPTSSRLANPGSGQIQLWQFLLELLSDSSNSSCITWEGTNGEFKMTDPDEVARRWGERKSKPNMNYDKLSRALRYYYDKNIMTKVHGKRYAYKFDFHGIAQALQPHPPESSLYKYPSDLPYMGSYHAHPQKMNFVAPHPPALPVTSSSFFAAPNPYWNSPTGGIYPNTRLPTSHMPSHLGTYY
In short: as §1

[5] = target: ELF1 (Homo sapiens, UniProt P32519 1-619)
Sequence of ELF1 (P32519 whole entry): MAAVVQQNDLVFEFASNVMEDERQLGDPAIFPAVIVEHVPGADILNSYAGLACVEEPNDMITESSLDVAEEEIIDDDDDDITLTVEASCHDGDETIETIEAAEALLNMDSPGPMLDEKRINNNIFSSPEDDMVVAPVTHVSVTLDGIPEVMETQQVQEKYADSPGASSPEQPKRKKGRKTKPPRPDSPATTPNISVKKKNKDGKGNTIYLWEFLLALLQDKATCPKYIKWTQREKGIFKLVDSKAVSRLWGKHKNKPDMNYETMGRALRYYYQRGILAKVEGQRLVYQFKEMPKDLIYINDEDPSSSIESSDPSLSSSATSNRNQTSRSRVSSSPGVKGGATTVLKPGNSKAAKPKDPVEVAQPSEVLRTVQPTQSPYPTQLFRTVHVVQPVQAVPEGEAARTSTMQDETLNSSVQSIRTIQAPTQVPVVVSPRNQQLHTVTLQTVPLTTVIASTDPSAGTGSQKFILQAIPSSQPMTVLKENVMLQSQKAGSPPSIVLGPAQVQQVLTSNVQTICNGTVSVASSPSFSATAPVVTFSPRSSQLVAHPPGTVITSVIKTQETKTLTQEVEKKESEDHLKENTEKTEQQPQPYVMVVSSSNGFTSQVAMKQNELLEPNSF
In short: as §1

[6] = target: T5, EHF (Homo sapiens, UniProt Q9NZC4 1-300)
T5 sequence: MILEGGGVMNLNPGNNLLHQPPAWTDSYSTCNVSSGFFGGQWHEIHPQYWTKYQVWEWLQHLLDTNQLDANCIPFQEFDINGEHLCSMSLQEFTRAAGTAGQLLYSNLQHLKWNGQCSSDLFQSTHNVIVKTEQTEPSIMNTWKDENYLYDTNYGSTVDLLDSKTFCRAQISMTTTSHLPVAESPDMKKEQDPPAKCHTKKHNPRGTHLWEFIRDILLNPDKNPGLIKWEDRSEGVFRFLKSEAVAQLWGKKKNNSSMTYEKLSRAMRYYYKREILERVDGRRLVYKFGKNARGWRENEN
In short: as §1

[7] = target: SPI1 (Homo sapiens, UniProt P17947 1-270)
In short: as §1

[8] = target: SPIB (Homo sapiens, UniProt Q01892 1-262)
Sequence of SPIB (Q01892 whole entry): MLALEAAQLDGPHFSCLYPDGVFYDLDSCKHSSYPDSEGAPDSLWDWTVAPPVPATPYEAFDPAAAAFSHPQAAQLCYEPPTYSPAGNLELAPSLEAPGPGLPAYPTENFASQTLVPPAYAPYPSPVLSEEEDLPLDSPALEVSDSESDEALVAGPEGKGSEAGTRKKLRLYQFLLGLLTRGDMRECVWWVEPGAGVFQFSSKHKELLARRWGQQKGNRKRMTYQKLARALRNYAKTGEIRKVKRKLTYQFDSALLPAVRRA
In short: as §1

[9] = target: T6, ELK3 (Homo sapiens, UniProt P41970 1-407)
T6 sequence: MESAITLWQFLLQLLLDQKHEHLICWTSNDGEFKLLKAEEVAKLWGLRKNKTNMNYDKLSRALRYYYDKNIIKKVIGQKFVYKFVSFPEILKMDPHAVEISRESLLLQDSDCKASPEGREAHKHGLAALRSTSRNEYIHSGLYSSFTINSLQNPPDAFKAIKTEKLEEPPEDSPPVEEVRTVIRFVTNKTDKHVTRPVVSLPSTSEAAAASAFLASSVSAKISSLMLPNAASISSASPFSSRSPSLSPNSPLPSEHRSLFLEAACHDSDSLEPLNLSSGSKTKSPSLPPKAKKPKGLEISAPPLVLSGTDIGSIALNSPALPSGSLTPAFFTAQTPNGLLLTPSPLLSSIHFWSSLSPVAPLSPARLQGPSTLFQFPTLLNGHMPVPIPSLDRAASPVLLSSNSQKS
In short: as §1

[10] = target: T7, FEV (Homo sapiens, UniProt Q99581 1-238)
T7 sequence: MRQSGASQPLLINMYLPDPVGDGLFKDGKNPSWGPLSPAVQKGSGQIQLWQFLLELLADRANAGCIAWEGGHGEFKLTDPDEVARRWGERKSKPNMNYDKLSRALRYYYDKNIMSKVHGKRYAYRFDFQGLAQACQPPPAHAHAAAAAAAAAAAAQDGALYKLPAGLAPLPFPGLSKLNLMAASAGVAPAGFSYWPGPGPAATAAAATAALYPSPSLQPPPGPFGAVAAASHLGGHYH
In short: as §1

[11] = target: ETV5 (Homo sapiens, UniProt P41161 1-510)
Sequence of ETV5 (P41161 whole entry): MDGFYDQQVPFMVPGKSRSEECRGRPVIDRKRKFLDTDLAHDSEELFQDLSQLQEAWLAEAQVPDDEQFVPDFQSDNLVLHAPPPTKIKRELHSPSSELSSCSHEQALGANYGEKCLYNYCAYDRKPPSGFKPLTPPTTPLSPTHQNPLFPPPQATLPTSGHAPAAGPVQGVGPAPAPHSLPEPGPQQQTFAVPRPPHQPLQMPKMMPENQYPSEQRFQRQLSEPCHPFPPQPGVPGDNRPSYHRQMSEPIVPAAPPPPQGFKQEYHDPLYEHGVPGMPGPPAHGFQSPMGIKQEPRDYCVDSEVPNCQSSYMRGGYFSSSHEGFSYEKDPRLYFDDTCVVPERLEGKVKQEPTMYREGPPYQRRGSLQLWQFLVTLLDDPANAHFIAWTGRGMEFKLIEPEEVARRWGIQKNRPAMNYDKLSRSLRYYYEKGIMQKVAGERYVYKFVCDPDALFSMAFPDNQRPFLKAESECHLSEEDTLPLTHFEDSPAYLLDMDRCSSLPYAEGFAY
In short: as §1

[12] = target: T8, SPIC (Homo sapiens, UniProt Q8N5J4 1-248)
T8 sequence: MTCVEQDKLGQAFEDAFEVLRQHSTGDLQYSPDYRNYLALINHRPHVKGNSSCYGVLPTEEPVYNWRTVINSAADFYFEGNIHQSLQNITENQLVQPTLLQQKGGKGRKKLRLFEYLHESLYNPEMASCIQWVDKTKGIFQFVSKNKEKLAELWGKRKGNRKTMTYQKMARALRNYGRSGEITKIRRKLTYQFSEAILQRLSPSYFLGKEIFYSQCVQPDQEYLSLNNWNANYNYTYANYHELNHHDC
In short: as §1

[13] = target: ELF4 (Homo sapiens, UniProt Q99607 1-663)
Sequence of ELF4 (Q99607 whole entry): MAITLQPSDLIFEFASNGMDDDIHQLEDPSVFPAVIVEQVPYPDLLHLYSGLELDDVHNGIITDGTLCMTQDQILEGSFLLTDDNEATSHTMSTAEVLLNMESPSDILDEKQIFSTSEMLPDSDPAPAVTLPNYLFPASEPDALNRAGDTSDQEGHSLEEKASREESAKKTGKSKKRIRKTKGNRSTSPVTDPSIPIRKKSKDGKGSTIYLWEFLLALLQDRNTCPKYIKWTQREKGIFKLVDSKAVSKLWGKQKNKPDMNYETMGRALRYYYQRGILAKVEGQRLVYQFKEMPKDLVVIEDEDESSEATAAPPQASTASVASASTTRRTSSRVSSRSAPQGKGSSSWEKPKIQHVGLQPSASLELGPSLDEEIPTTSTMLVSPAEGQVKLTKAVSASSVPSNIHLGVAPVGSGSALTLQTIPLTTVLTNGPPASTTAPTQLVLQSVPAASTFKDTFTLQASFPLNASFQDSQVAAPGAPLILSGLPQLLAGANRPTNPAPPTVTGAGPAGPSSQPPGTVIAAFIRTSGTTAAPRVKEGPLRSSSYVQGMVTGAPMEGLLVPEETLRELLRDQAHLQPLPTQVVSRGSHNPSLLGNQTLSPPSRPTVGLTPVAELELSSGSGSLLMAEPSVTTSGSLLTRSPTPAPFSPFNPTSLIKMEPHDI
In short: as §1

[14] = target: T9, ELK4 (Homo sapiens, UniProt P28324-2 1-405)
T9 sequence: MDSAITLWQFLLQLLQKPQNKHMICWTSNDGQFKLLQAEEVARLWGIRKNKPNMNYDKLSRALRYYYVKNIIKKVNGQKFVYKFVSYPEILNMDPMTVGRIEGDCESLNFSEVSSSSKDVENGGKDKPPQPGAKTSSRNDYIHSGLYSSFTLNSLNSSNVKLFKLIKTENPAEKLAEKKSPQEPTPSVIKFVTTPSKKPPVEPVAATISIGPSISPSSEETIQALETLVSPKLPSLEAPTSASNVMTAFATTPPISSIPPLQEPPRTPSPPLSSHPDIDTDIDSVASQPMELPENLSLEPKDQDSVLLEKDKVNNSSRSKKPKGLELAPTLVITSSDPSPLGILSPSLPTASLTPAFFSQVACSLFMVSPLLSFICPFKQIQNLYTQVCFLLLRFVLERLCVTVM
In short: as §1

[15] = target: T10, ETV2 (Homo sapiens, UniProt O00321 1-342)
T10 sequence: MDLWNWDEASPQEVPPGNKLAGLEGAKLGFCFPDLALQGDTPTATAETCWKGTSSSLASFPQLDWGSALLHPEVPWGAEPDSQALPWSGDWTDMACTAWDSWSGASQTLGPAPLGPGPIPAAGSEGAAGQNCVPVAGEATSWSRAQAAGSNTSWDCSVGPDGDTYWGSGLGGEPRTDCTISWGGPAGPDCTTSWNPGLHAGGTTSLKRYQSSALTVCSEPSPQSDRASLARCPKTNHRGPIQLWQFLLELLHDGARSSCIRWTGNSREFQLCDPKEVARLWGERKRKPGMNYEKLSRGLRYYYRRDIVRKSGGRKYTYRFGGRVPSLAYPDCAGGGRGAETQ
In short: as §1

[16] = target: T11, ELF3 (Homo sapiens, UniProt P78545 1-371)
T11 sequence: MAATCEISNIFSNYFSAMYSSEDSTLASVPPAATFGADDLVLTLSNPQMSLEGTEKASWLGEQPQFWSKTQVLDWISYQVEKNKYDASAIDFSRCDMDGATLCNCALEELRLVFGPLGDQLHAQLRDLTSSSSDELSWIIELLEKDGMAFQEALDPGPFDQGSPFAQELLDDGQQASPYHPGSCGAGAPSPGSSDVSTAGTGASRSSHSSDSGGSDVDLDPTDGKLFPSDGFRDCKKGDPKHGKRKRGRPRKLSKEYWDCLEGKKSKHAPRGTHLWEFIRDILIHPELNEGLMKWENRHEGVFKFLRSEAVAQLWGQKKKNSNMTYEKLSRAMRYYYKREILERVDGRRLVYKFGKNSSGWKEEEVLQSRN
In short: as §1

[17] = target: ETV1 (Homo sapiens, UniProt P50549 1-477)
Sequence of ETV1 (P50549 whole entry): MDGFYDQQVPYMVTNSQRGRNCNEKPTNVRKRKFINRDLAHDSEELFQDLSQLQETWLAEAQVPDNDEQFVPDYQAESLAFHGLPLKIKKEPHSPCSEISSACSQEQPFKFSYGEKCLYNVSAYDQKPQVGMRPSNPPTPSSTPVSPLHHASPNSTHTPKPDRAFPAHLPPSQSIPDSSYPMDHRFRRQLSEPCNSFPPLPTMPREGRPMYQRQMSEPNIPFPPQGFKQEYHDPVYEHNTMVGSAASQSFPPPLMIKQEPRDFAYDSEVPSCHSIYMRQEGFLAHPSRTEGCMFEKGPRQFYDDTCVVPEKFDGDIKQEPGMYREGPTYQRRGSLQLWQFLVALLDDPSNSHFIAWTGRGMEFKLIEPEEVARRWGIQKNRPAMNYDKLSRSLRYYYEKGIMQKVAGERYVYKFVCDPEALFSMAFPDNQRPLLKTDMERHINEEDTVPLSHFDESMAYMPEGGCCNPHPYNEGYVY
In short: as §1

GCCCTC
binding signal [1]: 1.12 fold enrichment (6-mer frequency, TF over GST control)
binding signal [2]: 1.18 fold enrichment (6-mer frequency, TF over GST control)
binding signal [3]: 1.25 fold enrichment (6-mer frequency, TF over GST control)
binding signal [4]: 1.11 fold enrichment (6-mer frequency, TF over GST control)
binding signal [5]: 1.17 fold enrichment (6-mer frequency, TF over GST control)
binding signal [6]: 1.18 fold enrichment (6-mer frequency, TF over GST control)
binding signal [7]: 1.1 fold enrichment (6-mer frequency, TF over GST control)
binding signal [8]: 1.18 fold enrichment (6-mer frequency, TF over GST control)
binding signal [9]: 1.15 fold enrichment (6-mer frequency, TF over GST control)
binding signal [10]: 1.18 fold enrichment (6-mer frequency, TF over GST control)
binding signal [11]: 1.12 fold enrichment (6-mer frequency, TF over GST control)
binding signal [12]: 1.26 fold enrichment (6-mer frequency, TF over GST control)
binding signal [13]: 1.3 fold enrichment (6-mer frequency, TF over GST control)
binding signal [14]: 1.1 fold enrichment (6-mer frequency, TF over GST control)
binding signal [15]: 1.27 fold enrichment (6-mer frequency, TF over GST control)
binding signal [16]: 1.18 fold enrichment (6-mer frequency, TF over GST control)
binding signal [17]: 1.18 fold enrichment (6-mer frequency, TF over GST control)

CCCCAC
binding signal [1]: 1.19 fold enrichment (6-mer frequency, TF over GST control)
binding signal [2]: 1.24 fold enrichment (6-mer frequency, TF over GST control)
binding signal [3]: 1.19 fold enrichment (6-mer frequency, TF over GST control)
binding signal [4]: 1.2 fold enrichment (6-mer frequency, TF over GST control)
binding signal [5]: 1.24 fold enrichment (6-mer frequency, TF over GST control)
binding signal [6]: 1.34 fold enrichment (6-mer frequency, TF over GST control)
binding signal [7]: 1.22 fold enrichment (6-mer frequency, TF over GST control)
binding signal [8]: 1.25 fold enrichment (6-mer frequency, TF over GST control)
binding signal [9]: 1.34 fold enrichment (6-mer frequency, TF over GST control)
binding signal [10]: 1.29 fold enrichment (6-mer frequency, TF over GST control)
binding signal [11]: 1.18 fold enrichment (6-mer frequency, TF over GST control)
binding signal [12]: 1.33 fold enrichment (6-mer frequency, TF over GST control)
binding signal [13]: 1.28 fold enrichment (6-mer frequency, TF over GST control)
binding signal [14]: 1.36 fold enrichment (6-mer frequency, TF over GST control)
binding signal [15]: 1.2 fold enrichment (6-mer frequency, TF over GST control)
binding signal [16]: 1.25 fold enrichment (6-mer frequency, TF over GST control)
binding signal [17]: 1.11 fold enrichment (6-mer frequency, TF over GST control)
